# Measurements published in article PMC5540273 (PLoS ONE, 2017).
# Read-outs that look alike come from different tables or passages of the source.
# How the values were obtained:
# STK16 = settings: concentration: 1 μM, replicates: in singlicate; n = 1
# STK33 = settings: concentration: 1 μM, replicates: in singlicate; n = 1
# STK35 = settings: concentration: 1 μM, replicates: in singlicate; n = 1
# STK36 = settings: concentration: 1 μM, replicates: in singlicate; n = 1
# STK39 = settings: concentration: 1 μM, replicates: in singlicate; n = 1
# SYK = settings: concentration: 1 μM, replicates: in singlicate; n = 1
# SgK110 = settings: concentration: 1 μM, replicates: in singlicate; n = 1
# TAK1 = system: T1, TAK1; settings: concentration: 1 μM, replicates: in singlicate; n = 1
# T1 construct: gene MAP3K7
# TAOK1 = settings: concentration: 1 μM, replicates: in singlicate; n = 1
# TAOK2 = settings: concentration: 1 μM, replicates: in singlicate; n = 1
# TAOK3 = settings: concentration: 1 μM, replicates: in singlicate; n = 1
# TBK1 = settings: concentration: 1 μM, replicates: in singlicate; n = 1
# TEC = settings: concentration: 1 μM, replicates: in singlicate; n = 1
# TESK1 = settings: concentration: 1 μM, replicates: in singlicate; n = 1
# TGFBR1 = settings: n = 1
# TGFBR2 = settings: concentration: 1 μM, replicates: in singlicate; n = 1
# TIE1 = settings: concentration: 1 μM, replicates: in singlicate; n = 1
# TIE2 = system: T2, TIE2; settings: concentration: 1 μM, replicates: in singlicate; n = 1
# T2 construct: gene TEK
# TLK1 = settings: concentration: 1 μM, replicates: in singlicate; n = 1
# TLK2 = settings: concentration: 1 μM, replicates: in singlicate; n = 1
# [1] = concentration: 1 μM, replicates: in singlicate
# 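Also: KINOMEscan kinase panel screen.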
structure (smiles),measurement,setting,value
Cl.O=C(Nc1cccc(-c2nn3ncccc3c2-c2ccnc(Nc3cccnc3)n2)c1)c1c(F)cccc1F [GSK312879],%Inh,STK16,3%
same,%Inh,STK33,0%
same,%Inh,STK35,0%
same,%Inh,STK36,96.7%
same,%Inh,STK39,17%
same,%Inh,SYK,3%
same,%Inh,SgK110,0%
same,%Inh,TAK1,0%
same,%Inh,TAOK1,5%
same,%Inh,TAOK2,0%
same,%Inh,TAOK3,7%
same,%Inh,TBK1,0%
same,%Inh,TEC,13%
same,%Inh,TESK1,0%
same,%Inh,TGFBR1; [1],0%
same,%Inh,TGFBR2,0%
same,%Inh,TIE1,34%
same,%Inh,TIE2,1%
same,%Inh,TLK1,0%
same,%Inh,TLK2,0%
Cl.Oc1ccc(-c2nc(-c3ccccc3)[nH]c2-c2ccncc2)cc1 [SB-428218],%Inh,STK16,16%
same,%Inh,STK33,0%
same,%Inh,STK35,0%
same,%Inh,STK36,0%
same,%Inh,STK39,0%
same,%Inh,SYK,24%
same,%Inh,SgK110,0%
same,%Inh,TAK1,0%
same,%Inh,TAOK1,0%
same,%Inh,TAOK2,0%
same,%Inh,TAOK3,0%
same,%Inh,TBK1,18%
same,%Inh,TEC,0%
same,%Inh,TESK1,36%
same,%Inh,TGFBR1; [1],60%
same,%Inh,TGFBR2,7%
same,%Inh,TIE1,0%
same,%Inh,TIE2,0%
same,%Inh,TLK1,0%
same,%Inh,TLK2,0%
CC(C)(C)c1ccc(C(=O)Nc2cn3cc(-c4cccnc4)ccc3n2)cc1,%Inh,STK16,27%
same,%Inh,STK33,6%
same,%Inh,STK35,0%
same,%Inh,STK36,4%
same,%Inh,STK39,0%
same,%Inh,SYK,0%
same,%Inh,SgK110,0%
same,%Inh,TAK1,11%
same,%Inh,TAOK1,0%
same,%Inh,TAOK2,2%
same,%Inh,TAOK3,0%
same,%Inh,TBK1,40%
same,%Inh,TEC,10%
same,%Inh,TESK1,4%
same,%Inh,TGFBR1; [1],1%
same,%Inh,TGFBR2,7%
same,%Inh,TIE1,4%
same,%Inh,TIE2,27%
same,%Inh,TLK1,46%
same,%Inh,TLK2,5%
Cc1ccc(-c2cc(-c3c[nH]nc3-c3ccccn3)ccn2)cc1 [GW684088],%Inh,STK16,28%
same,%Inh,STK33,0%
same,%Inh,STK35,0%
same,%Inh,STK36,23%
same,%Inh,STK39,0%
same,%Inh,SYK,21%
same,%Inh,SgK110,2%
same,%Inh,TAK1,15%
same,%Inh,TAOK1,0%
same,%Inh,TAOK2,0%
same,%Inh,TAOK3,0%
same,%Inh,TBK1,26%
same,%Inh,TEC,0%
same,%Inh,TESK1,0%
same,%Inh,TGFBR1; 1 µM,89%
same,%Inh,TGFBR2,77%
same,%Inh,TIE1,0%
same,%Inh,TIE2,13%
same,%Inh,TLK1,24%
same,%Inh,TLK2,10%
O=S(=O)(c1ccc(-c2ccnc3[nH]ccc23)cc1)N1CCCC1 [GSK846226],%Inh,STK16,67%
same,%Inh,STK33,0%
same,%Inh,STK35,0%
same,%Inh,STK36,0%
same,%Inh,STK39,0%
same,%Inh,SYK,13%
same,%Inh,SgK110,0%
same,%Inh,TAK1,1%
same,%Inh,TAOK1,0%
same,%Inh,TAOK2,0%
same,%Inh,TAOK3,0%
same,%Inh,TBK1,33%
same,%Inh,TEC,4%
same,%Inh,TESK1,9%
same,%Inh,TGFBR1; [1],0%
same,%Inh,TGFBR2,0%
same,%Inh,TIE1,0%
same,%Inh,TIE2,0%
same,%Inh,TLK1,24%
same,%Inh,TLK2,19%
O=c1cc(N2CCOCC2)nc2n(Cc3cccc(Cl)c3Cl)ccn12 [GSK2286295],%Inh,STK16,5%
same,%Inh,STK33,0%
same,%Inh,STK35,0%
same,%Inh,STK36,43%
same,%Inh,STK39,0%
same,%Inh,SYK,32%
same,%Inh,SgK110,0%
same,%Inh,TAK1,5%
same,%Inh,TAOK1,0%
same,%Inh,TAOK2,0%
same,%Inh,TAOK3,0%
same,%Inh,TBK1,19%
same,%Inh,TEC,0%
same,%Inh,TESK1,1%
same,%Inh,TGFBR1; [1],0%
same,%Inh,TGFBR2,0%
same,%Inh,TIE1,0%
same,%Inh,TIE2,0%
same,%Inh,TLK1,0%
same,%Inh,TLK2,0%
CS(=O)(=O)c1ccc(-c2c(-c3ncn[nH]3)sc(N3CCOCC3)c2C#N)cc1,%Inh,STK16,7%
same,%Inh,STK33,0%
same,%Inh,STK35,0%
same,%Inh,STK36,1%
same,%Inh,STK39,0%
same,%Inh,SYK,23%
same,%Inh,SgK110,15%
same,%Inh,TAK1,33%
same,%Inh,TAOK1,0%
same,%Inh,TAOK2,0%
same,%Inh,TAOK3,0%
same,%Inh,TBK1,14%
same,%Inh,TEC,9%
same,%Inh,TESK1,0%
same,%Inh,TGFBR1; [1],12%
same,%Inh,TGFBR2,10%
same,%Inh,TIE1,11%
same,%Inh,TIE2,9%
same,%Inh,TLK1,5%
same,%Inh,TLK2,0%
NC(=O)c1nnc2ccccc2c1N,%Inh,STK16,2%
same,%Inh,STK33,11%
same,%Inh,STK35,10%
same,%Inh,STK36,0%
same,%Inh,STK39,27%
same,%Inh,SYK,1%
same,%Inh,SgK110,0%
same,%Inh,TAK1,19%
same,%Inh,TAOK1,20%
same,%Inh,TAOK2,28%
same,%Inh,TAOK3,3%
same,%Inh,TBK1,40%
same,%Inh,TEC,0%
same,%Inh,TESK1,6%
same,%Inh,TGFBR1; [1],1%
same,%Inh,TGFBR2,0%
same,%Inh,TIE1,14%
same,%Inh,TIE2,98.7%
same,%Inh,TLK1,14%
same,%Inh,TLK2,0%
Cc1c(Cn2ccn3c(=O)cc(N4CCOCC4)nc23)cccc1C(F)(F)F [GSK2289044],%Inh,STK16,13%
same,%Inh,STK33,0%
same,%Inh,STK35,0%
same,%Inh,STK36,19%
same,%Inh,STK39,13%
same,%Inh,SYK,15%
same,%Inh,SgK110,0%
same,%Inh,TAK1,0%
same,%Inh,TAOK1,0%
same,%Inh,TAOK2,0%
same,%Inh,TAOK3,0%
same,%Inh,TBK1,7%
same,%Inh,TEC,0%
same,%Inh,TESK1,17%
same,%Inh,TGFBR1; [1],0%
same,%Inh,TGFBR2,0%
same,%Inh,TIE1,10%
same,%Inh,TIE2,0%
same,%Inh,TLK1,0%
same,%Inh,TLK2,0%
Fc1cccc(COc2nnc(-c3ccc4c(c3)CCO4)o2)c1,%Inh,STK16,7%
same,%Inh,STK33,2%
same,%Inh,STK35,4%
same,%Inh,STK36,7%
same,%Inh,STK39,0%
same,%Inh,SYK,0%
same,%Inh,SgK110,0%
same,%Inh,TAK1,7%
same,%Inh,TAOK1,0%
same,%Inh,TAOK2,0%
same,%Inh,TAOK3,0%
same,%Inh,TBK1,0%
same,%Inh,TEC,33%
same,%Inh,TESK1,0%
same,%Inh,TGFBR1; [1],10%
same,%Inh,TGFBR2,0%
same,%Inh,TIE1,7%
same,%Inh,TIE2,0%
same,%Inh,TLK1,25%
same,%Inh,TLK2,0%
